# A selection: hits, their analogues and other compounds. The true share with any hit is near 2.4%.
# POLK inh = DNA polymerase kappa (human) inhibition | Q9UBT6 | purified Pol kappa, fluorescent DNA synthesis assay, 10 min | Potency, µM (top dose mostly 107 µM), for inactives: top-dose activity, negative = inhibition, hits mostly inhibitors | hit rate 0.53% among 400,000 | AID 588579; further: on the % scale 0 is the no-effect control and ±100 the full control effect
#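 First, compounds were pin-transferred onto 10 nM Pol kappa. After 15 min at room temperature, substrate was added to 50 nM final. Fluorescence was then measured kinetically at 0 and 10 min.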
# POLB inh = inhibitors of human DNA polymerase beta | Potency, µM (doses to about 114 µM), for inactives: at the highest dose activity change, negative = inhibition, usual class: inhibitors | AID 485314 | hit rate 1.3% among 340,000 | Pol beta primer extension/strand displacement, fluorescence kinetic; further: on the % scale 0 is the no-effect control and ±100 the full control effect
#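 Pol beta (10 nM) and compounds were preincubated 15 min at room temperature, then 50 nM substrate (final) started primer extension/strand displacement. Reads were taken at 0 and 10 min; concentration-response data were fitted to a four-parameter Hill equation.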
# FEN1 inhibitor = inhibitors of human flap endonuclease 1. AID 588795. hit rate 0.35% among 390,000. Potency, µM (doses to about 114 µM), for the others: at the highest dose activity change, negative = inhibition, usual class: inhibitors. P39748. Recombinant FEN1 flap cleavage, fluorescence, 15 min; further: on the % scale 0 is the no-effect control and ±100 the full control effect; nearly all actives have a fitted effect of over 65% in size
#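 Quantitative HTS format: each compound was titrated, incubated with 10 nM nuclease for 15 min at room temperature, then challenged with flap substrate at 50 nM final. Signal change over 15 min gave concentration–effect curves.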
# POLI inh = DNA polymerase iota (human) inhibition; Potency, µM (highest dose often 115 µM), without a hit: at the highest dose activity, negative = inhibition, usual class: inhibitors; hit rate 1% among 390,000; Pol iota fluorescent replication assay, 10 min; Q9UNA4
# Target sequence (Q9UNA4 whole entry, looked up): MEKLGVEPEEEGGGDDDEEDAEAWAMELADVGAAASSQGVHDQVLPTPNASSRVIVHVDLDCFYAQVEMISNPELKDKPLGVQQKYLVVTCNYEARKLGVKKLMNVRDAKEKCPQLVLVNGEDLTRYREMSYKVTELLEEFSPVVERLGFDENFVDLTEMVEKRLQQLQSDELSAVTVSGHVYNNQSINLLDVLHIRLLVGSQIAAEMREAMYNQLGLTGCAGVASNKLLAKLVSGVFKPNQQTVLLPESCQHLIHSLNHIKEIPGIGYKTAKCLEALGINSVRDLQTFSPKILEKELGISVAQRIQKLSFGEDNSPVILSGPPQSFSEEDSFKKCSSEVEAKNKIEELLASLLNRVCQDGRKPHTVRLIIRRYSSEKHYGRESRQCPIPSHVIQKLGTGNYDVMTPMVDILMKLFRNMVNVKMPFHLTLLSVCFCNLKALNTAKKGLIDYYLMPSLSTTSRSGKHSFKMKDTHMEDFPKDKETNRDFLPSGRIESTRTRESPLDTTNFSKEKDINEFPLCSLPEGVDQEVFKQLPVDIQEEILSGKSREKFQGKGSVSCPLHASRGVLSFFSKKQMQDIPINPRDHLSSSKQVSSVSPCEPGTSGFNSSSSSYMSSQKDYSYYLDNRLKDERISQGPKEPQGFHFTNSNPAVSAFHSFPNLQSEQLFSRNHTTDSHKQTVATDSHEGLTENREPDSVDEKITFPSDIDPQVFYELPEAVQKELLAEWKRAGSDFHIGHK
#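 Pol iota at 10 nM preincubated 15 min with compounds at room temperature; reaction started with fluorescent substrate, 50 nM final. Fluorescence read kinetically at 0 and 10 min; buffer-only wells as negative control.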
# TDP1 inh = blocks human tyrosyl-DNA phosphodiesterase 1. recombinant TDP1, AlphaScreen DNA substrate cleavage. Q9NUW8. hit rate 0.28% among 350,000. Potency, µM (series often up to 130 µM), inactives show top-dose activity change, negative = inhibition, usual class: inhibitors; further: on the % scale 0 is the no-effect control and ±100 the full control effect; nearly all actives have a fitted effect of over 40% in size
#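 Steps: enzyme plus compound, 15 min RT; add biotin/phosphotyrosine-FITC oligonucleotide (15 nM final), react 5 min; add donor/acceptor beads (10 ug/ml final), 10 min; read AlphaScreen. Tdp1 at 1 nM final.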
# POLH inh = blocks human DNA polymerase eta activity; recombinant Pol eta, fluorescent DNA replication assay; Potency, µM (top dose mostly 114 µM), inactives show at the highest dose activity change, negative = inhibition, usual class: inhibitors; hit rate 1.2% among 390,000; AID 588591; further: on the % scale 0 is the no-effect control and ±100 the full control effect
#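 Fluorescent replication assay: 50 nM final substrate added after a 15 min room-temperature compound preincubation with 10 nM enzyme. Signal taken at 0 min and again at 10 min.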
# Active calls of the source: *; ? = inconclusive; nt = not tested or not shown; [ ] = dose if it differs, or a comment. The call rests on the fitted dose curve; in most records, active means well fitted curve in the direction sought with a large enough effect; inconclusive means small, poorly fitted or top-dose-only effect, or another doubt; inactive means no such curve, though single readings can be large; an effect the other way counts as inactive or inconclusive. Potency means the concentration at half of the fitted maximal effect.
SMILES,POLK inh,POLB inh,FEN1 inhibitor,POLI inh,TDP1 inh,POLH inh
COc1ccc2c(c1)OC(=O)CC2c1ccccc1OC (configuration not stated),-11%,nt,11%,?,-3%[56.1 µM],-17%
Cc1ccc(/C=N/c2sc3c(c2C#N)CCC3)o1,-7%,8%,-1%,?,nt,?
CCS(=O)(=O)C1=NN2C(=N)/C(=C\c3ccc(OS(=O)(=O)c4ccccc4)c(OC)c3)C(=O)N=C2S1,nt,?,nt,nt,-17%,nt
COc1ccc(-c2cc(C(=O)NCc3ccco3)c3ccccc3n2)c(OC)c1,-11%,0%,5%,-10%,8.9µM*,1%
COc1ccccc1N1CCN(c2csc3ccc(Cl)cc3c2=O)CC1,-18%[60.1 µM],-2%,9%,-4%,5%,-12%
COc1cccc(N=C2NC(=O)/C(=C/c3cc([N+](=O)[O-])ccc3O)S2)c1,-11%,40%,?,?,nt,28µM*
CCOC(=O)C1=C(OCc2ccc(Cl)cc2)C2C=C(C)C=CC2N=C1 (configuration not stated),-5%,45µM*,-3%,-12%,-3%,-4%
COc1ccc(/C=C2/SC(=S)N(Cc3ccccc3)C2=O)cc1O,-7%,5%,-17%,-23%,nt,-2%
Cc1nc2c(c(=O)n1Cc1ccccc1Cl)c1nc3ccccc3nc1n2Cc1ccco1,nt,20µM*,nt,nt,-4%,nt
Nc1ccc(Cl)cc1[N+](=O)[O-],nt,nt,nt,nt,10%,nt
Fc1ccccc1-c1ccc(-c2nc3ccc(Cl)cn3c2Nc2ccc(Cl)cc2)o1,?,nt,1%,29%,7%,nt
CCN(C(=O)c1c(C)oc2ncn(CC(C)C)c(=O)c12)c1cccc(Cl)c1,-1%,1%,-6%,23%,4%,-19%
CC(=O)N1Cc2ccccc2CC1C(=O)OCC(=O)c1c(N)n(C)c(=O)n(C)c1=O (configuration not stated),-22%,nt,-3%,0%,nt,?
Cc1ccc(NC2=C/C(=N/S(=O)(=O)c3cccs3)c3ccccc3C2=O)cc1,-4%,-13%,0%,?,5%,?
CC(C(=O)Nc1ccc(O)cc1C(=O)O)N1C(=O)/C(=C\c2cccs2)SC1=S (configuration not stated),?,?,-24%,?,6%,22µM*
O=C1/C(=C\c2ccco2)SC(=S)N1c1ccccc1,-25%,28µM*,-4%,?,0%,?
CC1Cc2cc(S(=O)(=O)NCCc3ccc(Cl)cc3)ccc2N1C(=O)C1CCC1 (configuration not stated),-11%,-2%,-2%,0%,5%,-10%
CN=c1scc(-c2ccccc2F)n1/N=C/c1ccc(O)c(O)c1O,?,1.4µM*,?,?,10%,?
COc1ccc2c3c(c(=O)oc2c1)C1O[C@](c2ccsc2)(Cc2ccccc21)O3,nt,-23%[22.9 µM],nt,nt,nt,nt
CN1c2cc3c(cc2N=C(c2ccc(C(=O)O)cc2)c2ccccc21)C(C)(C)CCC3(C)C,nt,nt,nt,nt,17%,nt
COc1ccc2cc3cc(C(=O)NC4CC4)sc3nc2c1,-4%,79µM*,-8%,-20%,-1%,-3%
CCOc1ccc2oc(C(=O)NNC(=O)c3ccccc3O)c(C)c2c1,-23%,nt,1%,?,nt,79µM*
COc1cc2c(NC3CCN(C)CC3)nc(N3CCCN(C)CC3)nc2cc1OCCOCCN(C)C,-16%,nt,28µM*,?,nt,nt
O=C(NCc1cccnc1)c1ccc(-c2cc3ccccc3oc2=O)cc1,-19%,?,4%,79µM*,nt,-7%
Cc1cc(O)c(C(C)C)cc1N=Cc1ccccc1[N+](=O)[O-],-6%,nt,-17%,20µM*,nt,-23%
SMILES,POLK inh,POLB inh,FEN1 inhibitor,POLI inh,TDP1 inh,POLH inh
CN1CCN(C2=C(Cl)C(=O)c3ccccc3C2=O)CC1,1%,nt,?,6.3µM*,nt,3.5µM*
Cc1ccc2c(c1)c1nnc(SCC(=O)Nc3cccc(Cl)c3C)nc1n2CC(=O)O,-16%,22µM*,-13%,-1%,8%,79µM*
CCc1ccc(NC(=O)CN2C(=O)CCSc3ccccc32)cc1,-23%,-2%,2%,28%,-2%,-8%
CC1CCN(C(=O)COC(=O)/C=C/c2ccc(Br)o2)CC1,?,nt,-9%,18µM*,-13%,-12%
CC(=O)Nc1ccc(NC(=O)c2ccc3c(c2)NC(=O)c2ccccc2S3)cc1,5%,8%,-5%,-12%,-1%,-23%
CCCCCCC(=O)N1C/C=C\C(c2ccc(OC)cc2)N(Cc2ccc(F)cc2)C(=O)C1Cc1ccccc1 (configuration not stated),-25%,nt,-24%,-20%,9%,nt
Cc1cc(C)c(NC(=O)CSc2nc3ccccc3c3nc(CCn4cncc4C)nn23)c(C)c1,-2%[60.1 µM],?,-8%,?,0%,-7%
COc1cccc(NC(=O)c2cc3cccc(OC)c3o/c2=N\O)c1,nt,6%,nt,nt,nt,nt
CCCCNC(=O)c1cc2cccc([N+](=O)[O-])c2[nH]1,1%,2%,-7%,59%,1%,-5%
CCOC(=O)c1ccc(N2C(=O)C3CC=CCC3C2=O)cc1 (configuration not stated),-9%,-2%,-2%,89µM*,6%,-7%
O=C(COC(=O)/C=C/c1ccco1)Nc1ccccc1,-32%,22µM*,16%,?,nt,?
CCOc1cc(/C=N/n2cnnc2)ccc1OCC(=O)Nc1ccccc1OC,-3%,0%,-6%,8%,7%,3%
COc1cccc(C(=O)O/N=C(\N)c2ccccn2)c1OC,-6%,6%,12%,-13%,nt,-15%
Cc1sc2ccccc2[n+]1CCCCBr,9%,nt,-2%,?,nt,nt
CC(=O)NNC(=O)CN1C(=O)/C(=C/c2ccccc2)SC1=S,-15%,-7%,-13%,-11%,-4%,-10%
CC[C@H](C)[C@H](N)C1=N[C@H](C(=O)N[C@@H](CC(C)C)C(=O)N[C@@H](CCC(=O)O)C(=O)N[C@@H](C(=O)N[C@H]2CCCCNC(=O)[C@@H](CC(N)=O)NC(=O)[C@@H](CC(=O)O)NC(=O)[C@@H](Cc3cnc[nH]3)NC(=O)[C@@H](Cc3ccccc3)NC(=O)[C@@H]([C@@H](C)CC)NC(=O)[C@@H](CCCN)NC2=O)[C@@H](C)CC)CS1,-3%[12 µM],nt,nt,nt,9%[21 µM],nt
CSc1ccccc1NC(=O)COc1ccc(Cl)cc1Cl,-8%,17%[57.1 µM],-2%,-2%,-5%,-28%
O=c1c2ccccc2sn1-c1ccccc1F,nt,nt,nt,nt,nt,-4%
CCOCCCNC(=O)c1c(NC(=O)c2nc(SCC)ncc2Cl)sc2c1CCCC2,0%,nt,14%,-1%,nt,nt
O=S(=O)(Nc1nc2ccccc2nc1Nc1ccc2c(c1)OCCO2)c1cccs1,-42%,18µM*,-11%,?,8%,?
CC1C(=O)N(Cc2cn(Cc3ccco3)nn2)CCS(=O)(=O)N1Cc1ccc(-c2ccc(F)cc2)cc1 (configuration not stated),nt,nt,nt,nt,nt,-23%
C#CCOCCOCCOCCNc1nc(N2CCN(C(=O)Cn3cc(CCCCN)nn3)CC2)nc(N2CCN(C(=O)Cn3cc(CCCCN)nn3)CC2)n1,?,40µM*,-8%,?,3%,2%
S=c1[nH]nc(-c2cc(-c3ccco3)[nH]n2)n1-c1cccc2ccccc12,-15%,25µM*,-1%,?,8%,?
COc1cccc(CNC(=O)CCc2c(C)c3cc4c(C)c(C)oc4cc3oc2=O)c1,-12%,18%,-8%,-5%,-2%,-3%
N#C/C(=C(/O)CCl)c1nc(-c2ccccc2)cs1,-15%,?,-6%,?,2%,40µM*
Cc1ccc(Nc2nnc(SCc3cc(=O)n4ccsc4n3)s2)c(C)c1,-17%,2%,-12%,8%,1%,0%
CC[C@H](NC(C)C)[C@H](O)c1ccc(O)c(O)c1,-7%[12 µM],nt,nt,nt,14%[21 µM],nt

# Screens: PubChem BioAssay, National Center for Advancing Translational Sciences (NCATS)
